An excerpt weighted towards active compounds, which were near 6.6% of everything screened.
KB-3-1 cytotox: qHTS assay for MDR1-selective chemotherapeutics: Primary screen using the parental adenocarcinoma cell KB-3-1. AID 1347075, 2019. Potency, µM (series often up to 46.1 µM), actives largely listed as cytotoxic. KB-3-1 viability, CellTiter-Glo ATP luminescence, 72 h. actives 1.4% (n = 400,000); note: nearly all actives have a fitted effect of over 60% in size
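Using CellTiter-Glo luminescence, growth of non-resistant KB-3-1 adenocarcinoma cells is assessed 72 h after pin-tool compound addition at 37 °C. Normalized responses across the concentration series yield fitted curves.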
HT1080 IDH1KD tx: qHTS for induction of synthetic lethality in tumor cells producing 2HG: qHTS for the HT-1080-IDH1KD cell line; Potency, µM (top dose mostly 46.1 µM), actives largely listed as cytotoxic; AID 686971, 2013; actives 2% (n = 360,000); HT-1080 IDH1 knockdown viability, ATP luminescence, 48 h
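After a 2 h attachment period, IDH1KD HT-1080 cells took pin-transferred compound for 48 h at 37 °C; ATP-based luminescence after 10 min room-temperature reagent incubation reported viability.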
KB-V1 MDR tox: qHTS assay for MDR1-selective chemotherapeutics: Primary screen using the drug-selected MDR subline cells KB-V1; KB-V1 MDR cells viability, CellTiter-Glo, 72 h; Potency, µM (top dose mostly 46.1 µM), hits mostly cytotoxic; actives 3.4% (n = 400,000); AID 1347076, 2019; note: nearly all actives have a fitted effect of over 60% in size
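Drug-selected KB-V1 cells, grown in DMEM lacking phenol red with 10% FBS, receive compound titrations; after three days at 37 degrees C, surviving cell ATP is quantified by CellTiter-Glo luminescence and responses normalized and curve-fitted.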
HepG2 viability: qHTS for Inhibitors of TGF-b: Cytotox Counterscreen; HepG2 CAGA-GFP viability, ATP luminescence, 18 h; Potency, µM (highest dose often 46.1 µM), hits mostly cytotoxic; actives 0.76% (n = 410,000); AID 588856, 2011
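HepG2 CAGA-GFP cells (1000/well, DMEM with 1% FBS) received compound, then TGF-beta at 500 pg/mL final, and were incubated 18 hours at 37 degrees C. Viability was read by CellTiter-Glo luminescence. Media-only wells were set as complete cell-killing and DMSO as no toxicity.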
TGFb inhibitor: qHTS for Inhibitors of TGF-b; HepG2 CAGA-GFP TGF-b/SMAD3 reporter, GFP fluorescence, 18 h; TGF-beta stimulated, 500 pg/mL final; Potency, µM (top dose mostly 46.1 µM), hits mostly inhibitors; actives 1.2% (n = 410,000); note: nearly all actives have a fitted effect of over 65% in size
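HEPG2 CAGA-GFP, 1000 cells/well; 2 h settle, 37 C; cpd via pin tool; TGF-b 500 pg/mL final; 18 h, 37 C; GFP imaging ex488/em500-530; %Activity normalised to -TGF-b and +DMSO controls; CRC fit, curve class.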
HT1080-NT tox: qHTS for induction of synthetic lethality in tumor cells producing 2HG: qHTS for the HT-1080-NT fibrosarcoma cell line. actives 1.6% (n = 360,000). HT-1080-NT fibrosarcoma viability, CellTiter-Glo ATP luminescence, 48 h. AID 686970, 2013. Potency, µM (highest dose often 46.1 µM), hits mostly cytotoxic;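 note: NT is the 2HG producing partner of a matched IDH1 knockdown line; nearly all actives have a fitted effect of over 55% in size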
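Fibrosarcoma NT cells, 750 per well in 5% FBS RPMI, were exposed to compound for 48 hours. Viability: CellTiter-Glo luminescence.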
Of the large screens only hits and unclear results are named; the others gave an inactive call. Calls come from the whole dose curve; as a rule, active = well fitted curve in the direction sought with a large enough effect; inconclusive = small, poorly fitted or top-dose-only effect, or another doubt; inactive = no such curve, though single readings can be large; an effect the other way counts as inactive or inconclusive.

COc1ccc(CCNC(=O)[C@H](C)N2C(=O)N3CCc4c([nH]c5ccccc45)[C@@]3(C)C2=O)cc1OC	KB-3-1 cytotox inconclusive, KB-V1 MDR tox inconclusive
COc1ccc(N(CC(=O)NCc2cccs2)S(=O)(=O)c2cccc(C)c2)cc1	none
CCOc1cc(CNC(=O)c2ccc3c(c2)NC(=O)C2CCCCN32)cc(OCC)c1OCC (centres undefined)	none (no result: HT1080 IDH1KD tx, HT1080-NT tox)
CCOc1ccc(S(=O)(=O)N(CC(=O)N/N=C/c2cccs2)c2ccc(C)cc2)cc1	HT1080 IDH1KD tx inconclusive, KB-V1 MDR tox 23µM, HT1080-NT tox inconclusive
O=C(NCCNc1cc(Cl)ccc1[N+](=O)[O-])c1ccco1	KB-3-1 cytotox inconclusive
COCCN(Cc1nnc(-c2cccs2)o1)C(=O)CN1C(=O)NC2(CCCCC2)C1=O	none
COc1ccc(OCC(O)CN(CC(O)COc2ccc(OC)cc2)c2cccc(O)c2)cc1 (centres undefined)	HT1080 IDH1KD tx inconclusive, HepG2 viability 10µM, HT1080-NT tox inconclusive
O=C(Nc1cccnc1)c1ccccc1NS(=O)(=O)c1ccc(F)cc1	KB-3-1 cytotox inconclusive, KB-V1 MDR tox 21µM
COC(=O)c1cccc(/C=N/NC(N)=S)c1O	KB-3-1 cytotox inconclusive, KB-V1 MDR tox 15µM, TGFb inhibitor inconclusive, HT1080-NT tox inconclusive
COc1ccc(OC)c(-c2nnc3n(Cc4ccc(C)cc4)c(=O)c4ccccc4n23)c1	none (no result: HT1080 IDH1KD tx, HT1080-NT tox)
N#Cc1c(NC(=O)C2CCCO2)sc2c1CCCCCC2 (centres undefined)	KB-V1 MDR tox 18.4µM
O=[N+]([O-])c1ccc(O)c(-c2cc(C(F)(F)F)nc(-c3ccccc3)n2)c1	KB-3-1 cytotox 1.5µM, KB-V1 MDR tox inconclusive, TGFb inhibitor inconclusive, HT1080-NT tox 2.3µM
CCOc1ccc(-c2cn(-c3ccccc3OC)c(=S)[nH]2)cc1	KB-3-1 cytotox inconclusive, HT1080 IDH1KD tx 26µM, KB-V1 MDR tox inconclusive, HT1080-NT tox inconclusive
CC(C)C(=O)NC(c1ccco1)c1ccc2cccnc2c1O (centres undefined)	KB-3-1 cytotox 4.11µM, HT1080 IDH1KD tx inconclusive, KB-V1 MDR tox 4.61µM, HT1080-NT tox 4.11µM
Cc1ccc(-n2c(C3CC3c3ccc(Cl)cc3)n[nH]c2=S)cc1 (centres undefined)	HT1080 IDH1KD tx inconclusive, KB-V1 MDR tox 21µM, HT1080-NT tox inconclusive
S=C(NCCc1ccccc1)Nc1cccc2cnccc12	KB-3-1 cytotox 4.1µM, KB-V1 MDR tox 8.2µM, TGFb inhibitor inconclusive
Cc1cccc2[nH]cc(/C=C3/C=Nc4ccccc43)c12	TGFb inhibitor inconclusive (no result: HT1080 IDH1KD tx, HT1080-NT tox)
CCOc1ccc(NC(=O)CSc2nnc(-c3ccccc3Cl)n2Cc2ccco2)cc1	KB-3-1 cytotox inconclusive, HT1080 IDH1KD tx inconclusive, KB-V1 MDR tox 20.6µM, HT1080-NT tox inconclusive
O=c1[nH]c2cc3c(cc2cc1CN(Cc1cccnc1)Cc1nnnn1Cc1ccco1)OCCO3	HT1080 IDH1KD tx inconclusive
CCOC(=O)Cn1cc(/C=N/N2C(=O)C3C4C=CC(C4)C3C2=O)c2ccccc21 (centres undefined)	TGFb inhibitor 6.3µM
S=c1[nH]nc(-c2cc(-c3ccccc3)n[nH]2)n1/N=C/C(Br)=C/c1ccccc1	KB-3-1 cytotox 15µM, HT1080 IDH1KD tx 5.8µM, KB-V1 MDR tox inconclusive, TGFb inhibitor 11µM, HT1080-NT tox 7.3µM
COc1cccc(CNC(=O)c2ccc(CNS(=O)(=O)c3ccc(C)cc3)cc2)c1	KB-V1 MDR tox inconclusive (no result: HT1080 IDH1KD tx, HT1080-NT tox)
O=C1CC(N(Cc2cccs2)C(=O)Nc2ccccc2)C(=O)N1c1ccc(Cl)cc1 (centres undefined)	KB-V1 MDR tox 18µM
CC(C)CCNC(=O)CSc1nc2ccccc2c(=O)[nH]1	KB-V1 MDR tox 16.4µM
Cc1ccc(C2=CC(c3ccccc3)n3ncnc3N2)cc1 (centres undefined)	none
Cc1cccc(NC(=O)C2(C)CC3c4ccccc4C2c2ccccc23)c1C (centres undefined)	KB-3-1 cytotox inconclusive, KB-V1 MDR tox 7.3µM, TGFb inhibitor inconclusive
Cc1oc2ncn(CC(C)C)c(=O)c2c1C(=O)NCCCN1CCC(C)CC1	none (no result: HT1080 IDH1KD tx, HT1080-NT tox)
CCn1ncc(/C=N\NC(=O)c2csc3ccccc23)c1C	KB-3-1 cytotox 6.5µM, HT1080 IDH1KD tx 5.2µM, KB-V1 MDR tox inconclusive, HT1080-NT tox inconclusive
O=C(O)Cc1sc(Nc2cccc3ccccc23)nc1-c1ccc(Cl)cc1	HT1080-NT tox 12µM
CCOc1ccc2nc(N/C(N)=N/C(=S)Nc3cccc(C)c3)nc(C)c2c1	KB-V1 MDR tox 23.1µM
COc1ccccc1OCCCc1c(C)n[nH]c1C	KB-V1 MDR tox 16µM
C=CCNC(=O)C1CCC(CNc2nc(=S)[nH]c3ccccc23)CC1 (centres undefined)	none
COc1cccc(CN2CCC2(C)C(=O)Nc2cccc3cccnc23)c1OC (centres undefined)	HT1080 IDH1KD tx inconclusive, KB-V1 MDR tox inconclusive, TGFb inhibitor 11.2µM, HT1080-NT tox inconclusive
COc1ccc(N2CCN(CCCNC(=O)c3c(C)nn(-c4ccc(F)cc4)c3-n3cccc3)CC2)cc1	KB-3-1 cytotox inconclusive, KB-V1 MDR tox inconclusive, TGFb inhibitor inconclusive (no result: HT1080 IDH1KD tx, HT1080-NT tox)
CC(=O)c1ccc(NC(=O)N2CCN(c3cccc(Cl)c3)CC2)cc1	KB-V1 MDR tox 23.1µM
Cc1ccc2c(c1)sc(-c1ccc(N(C)C)cc1)[n+]2C	KB-3-1 cytotox 1.8µM, HT1080 IDH1KD tx inconclusive, TGFb inhibitor inconclusive
O=C(NCC(c1cccs1)N1CCOCC1)C1CCN(S(=O)(=O)c2cc(Cl)ccc2Cl)CC1 (centres undefined)	KB-V1 MDR tox 9.2µM
O=C(/C=C/c1ccc(-c2ccccc2[N+](=O)[O-])o1)c1ccc(Br)cc1	HT1080 IDH1KD tx inconclusive, HT1080-NT tox inconclusive
COc1cc2c(=O)c(C(=O)c3ccc(C)c(C)c3)cn(Cc3ccccc3F)c2cc1OC	KB-3-1 cytotox inconclusive, KB-V1 MDR tox inconclusive, TGFb inhibitor inconclusive (no result: HT1080 IDH1KD tx, HT1080-NT tox)
Cc1cccnc1Nc1nc(-c2ccccn2)cs1	KB-3-1 cytotox 1.5µM, HT1080 IDH1KD tx 1µM, KB-V1 MDR tox 4.1µM, TGFb inhibitor inconclusive, HT1080-NT tox 1.3µM
COc1ccc(OC)c(CNC(=O)c2nn(-c3ccc(OC)c(Cl)c3)c(=O)c3c2c2ccccc2n3C)c1	none (no result: HT1080 IDH1KD tx, HT1080-NT tox)

Screening results: PubChem, National Center for Advancing Translational Sciences (NCATS)
